A selection: hits, their analogues and other compounds. The true share with any hit is near 3%.
pPAFAH inh: inhibitors of human plasma PAF acetylhydrolase (pPAFAH) | actives 1.5% (n = 330,000) | Q13093 | recombinant pPAFAH, FP-rhodamine probe fluorescence polarization | inhibition, % at 3.39 µM | AID 463082;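 active = inhibition above the mean inhibition across the screen plus 3 SD, cut at about 25% in these data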;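 also: inhibitors block binding of the rhodamine activity-based probe so polarization drops; 0% = enzyme with DMSO and 100% = wells lacking pPAFAH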
Target sequence (Q13093 whole entry, looked up): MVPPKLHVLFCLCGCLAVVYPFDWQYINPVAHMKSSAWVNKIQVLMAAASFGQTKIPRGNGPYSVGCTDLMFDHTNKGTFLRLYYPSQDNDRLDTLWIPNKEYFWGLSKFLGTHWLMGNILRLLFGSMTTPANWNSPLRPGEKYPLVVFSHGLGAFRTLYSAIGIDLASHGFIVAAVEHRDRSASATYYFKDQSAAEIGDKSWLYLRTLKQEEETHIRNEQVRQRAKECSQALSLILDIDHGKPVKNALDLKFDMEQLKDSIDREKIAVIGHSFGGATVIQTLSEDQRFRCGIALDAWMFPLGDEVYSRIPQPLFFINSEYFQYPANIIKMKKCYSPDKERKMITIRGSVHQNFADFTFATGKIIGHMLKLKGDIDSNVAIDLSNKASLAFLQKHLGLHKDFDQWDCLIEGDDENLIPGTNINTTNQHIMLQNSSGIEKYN
PAFAH1B3 FP inh: inhibitors of human PAFAH1B3. Q15102. recombinant PAFAH1B3, FP-rhodamine probe, fluorescence polarization. inhibition, % at 3.39 µM. actives 0.28% (n = 340,000). AID 492972;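 active = inhibition above the screen-wide average of all tested compounds plus 3 SD, cut at about 25% in these data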;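 also: 0% = enzyme with DMSO only and 100% = wells lacking PAFAH1B3 protein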
ATG4B inh: ATG4B (human) cysteine protease inhibition. ATG4B cleavage of LC3-PLA2, NBD-HPC fluorescence, 1 h. inhibition, % at 8.33 µM. actives 0.51% (n = 340,000). AID 504462; in the data active = inhibition above about 40%
PAFAH1B2 FP inh: PAFAH1B2 (human) inhibition. P68402. recombinant PAFAH1B2, FP-rhodamine activity probe, fluorescence polarization. inhibition, % at 3.39 µM. actives 1.2% (n = 340,000);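 active = inhibition above the mean of all tested compounds plus 3 SD, cut at about 24% in these data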;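 also: 0% = enzyme with DMSO and 100% = wells lacking PAFAH1B2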
DAGLB inhibitor: diacylglycerol lipase beta (human) inhibition; HEK293T DAGLB membrane lysate, EnzChek fluorogenic substrate; inhibition, % at 5.17 µM; actives 0.059% (n = 340,000); Q8NCG7; in the data active = inhibition above about 34%;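 also: 0% = enzyme with vehicle and 100% = wells lacking enzyme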
PAFAH2 inh: PAFAH2 (human) inhibition | Q99487 | recombinant PAFAH2, FP-rhodamine activity probe, fluorescence polarization | inhibition, % at 3.39 µM | actives 0.99% (n = 340,000) | AID 492956;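 active = inhibition above the mean over all tested compounds plus 3 SD, cut at about 30% in these data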;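 also: inhibitors block probe labeling of enzyme so polarization drops; 0% = enzyme with DMSO and 100% = wells lacking PAFAH2 protein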
* marks the source's active call; other numbers are inactive results; / = no result shown.

SMILES	pPAFAH inh	PAFAH1B3 FP inh	ATG4B inh	PAFAH1B2 FP inh	DAGLB inhibitor	PAFAH2 inh
O=C(NCCNC1CCC(c2ccccc2)CC1)c1cccs1 (stereo not drawn)	-0.6	7.0	-2.2	-0.6	-2.3	-13.6
C=CCN(c1ccc(C(=O)NCCSc2ccccc2)cc1)S(C)(=O)=O	-2.4	2.0	-2.5	-0.3	-2.1	5.1
CC(NC(=O)CSc1ncccc1C(=O)O)C1CC2CCC1C2 (stereo not drawn)	2.8	0.0	-3.1	29.2*	1.0	8.1
NS(=O)(=O)c1ccc(-c2ccc(C=C3C(=O)c4ccccc4C3=O)o2)cc1	6.4	8.2	3.2	1.8	-1.0	0.1
Cc1ccc(NC(=O)C2CC2C)c(Cl)c1 (stereo not drawn)	-1.1	15.3	0.6	0.7	-0.5	-1.3
O=C(Nc1ccccc1Cl)ON=C1c2ccccc2-c2ccccc21	-4.9	25.7*	-6.7	2.9	-4.9	-1.0
O=C(COC(=O)c1cc[n+]([O-])cc1)Nc1ccc([N+](=O)[O-])cc1Cl	-1.0	4.3	-4.4	-1.0	0.6	2.3
C=CCn1c(COc2ccccc2F)nnc1SCCN1C(=O)c2ccccc2C1=O	2.0	2.2	-5.1	2.8	-3.3	1.3
Cc1c(C(=O)N2CCOCC2)cc(C(C)(C)C)n1-c1ccccc1	-2.8	6.7	-0.5	51.1*	1.6	5.7
CCC(CC)COC(=O)C1=C(C)NC(=O)NC1c1ccc(N(C)C)cc1 (stereo not drawn)	14.7	3.7	8.1	28.2*	3.5	4.4
CCCc1cc(=O)oc2c3c(c4c(c12)OC(C)(C)C=C4)OC(C)C(C)C3O (stereo not drawn)	30.6*	-3.6	0.7	4.0	-6.1	11.6
Oc1ccccc1N=N/C(=N/Nc1ccccc1O)c1ccccc1	10.2	9.0	-0.7	3.9	1.3	4.5
C/C(CC(C)(C)C1CCCCC1)=N\NC(N)=S	5.9	2.4	-8.2	41.0*	-3.0	1.7
Cn1nnnc1Sc1ncnc2scc(-c3ccc(F)cc3)c12	28.7*	1.4	-4.9	-7.4	1.5	-15.5
Cc1cccc(N2C(S)=C(C#N)C(=O)NC2c2cccs2)c1 (stereo not drawn)	2.2	6.6	26.2	29.9*	0.8	3.0
CCc1ccc(C(=O)CCC(=O)Nc2cccc(S(=O)(=O)N3CCCCC3)c2)cc1	/	-3.7	-17.5	-1.7	-1.8	-7.4
COc1ccc(C(=O)OCC(=O)Nc2sccc2C(N)=O)cc1OC	2.9	0.6	-17.4	9.0	-1.8	22.0
COc1ccccc1NC(=O)c1cc2c(CO)cnc(C)c2oc1=Nc1ccccc1	-0.7	8.8	6.2	-0.5	-0.6	-3.2
Clc1ccc(N2CCN(/N=C/c3cccnc3)CC2)cc1	5.9	0.2	-3.8	28.0*	-1.2	2.2
Cc1cc(Oc2ncccc2[N+](=O)[O-])c2cc(Cl)ccc2n1	26.2*	2.5	4.4	-0.5	0.5	-0.9
CCN(CC)CCCn1c2c(c(SCC(=O)Nc3ccc4c(c3)OCCO4)nc1=O)CCC2	3.4	3.2	-1.2	-2.1	-0.4	-3.3
CCOC(=O)c1c(S(=O)(=O)N2CCC(C)CC2)c(C)n(C)c1C	-2.9	9.0	-0.3	4.3	-1.0	5.5
CC(C)C(NC(=O)C12CC3CC(CC(C3)C1)C2)C(=O)O (stereo not drawn)	3.1	-1.5	2.6	26.0*	-0.9	-1.6

Compound activity from PubChem.
